Test systems include EKVX NSCLC; SN12C renal; UO-31 renal; ACHN renal; CAKI-1 renal; A498 renal; CCRF-CEM leukemia; MOLT-4 leukemia; SR leukemia; RPMI-8226 leukemia; OVCAR-8 ovarian; OVCAR-5 ovarian; OVCAR-4 ovarian; SK-OV-3 ovarian; IGROV1 ovarian; OVCAR-3 ovarian; HS 578T breast; NCI/ADR-RES ovarian; T-47D breast.
Experiment in all cases: NCI-60 one-dose screen, 48 h (100 = growth as untreated, 0 = no growth, -100 = all killed)
Conditions in all cases: 10 µM unless noted

Compounds without any hit were thinned out: in the full panel of roughly 83,000, 20% have a hit.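 48-hour exposure, single concentration, 96-well plates; percent growth endpoint where 0 means no net growth. Active: below 10.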 Unmarked numbers belong to inactive results. The source made the active and inactive calls.

With `O=C(CCN1C(=O)/C(=C/c2ccccc2F)SC1=S)N1CCOCC1`, the growth with EKVX NSCLC was 86.8%; in the experiment with SN12C renal, 73.9%; in the experiment on UO-31 renal, 67.6%; with ACHN renal, 62.2%; with CAKI-1 renal, 84.7%; in the experiment on A498 renal it was 111%. Moreover, the growth in the experiment with CCRF-CEM leukemia is 53.3%; with MOLT-4 leukemia, 89.9%; in the experiment on SR leukemia, 46.7%; in the experiment on RPMI-8226 leukemia it was 59.7%; in the experiment on OVCAR-8 ovarian, 99.6%; in the experiment with OVCAR-5 ovarian, 94.2%. The growth in the experiment on OVCAR-4 ovarian was 99.1%; with SK-OV-3 ovarian, 135%; in the experiment with IGROV1 ovarian it was 61.9%; in the experiment on OVCAR-3 ovarian, 99.8%; in the experiment with HS 578T breast, 101%; in the experiment with NCI/ADR-RES ovarian it was 99.8%. Further, the growth in the experiment with T-47D breast was 59.3%.
`Oc1c(Cl)cc(Cl)c2ccc(CN3CCCCC3)nc12`: the growth was 30.6% in the experiment with EKVX NSCLC; 42.9% in the experiment with SN12C renal; 35.7% in the experiment on UO-31 renal; 29.4% in the experiment on ACHN renal; 36.2% with CAKI-1 renal; 49.9% in the experiment on A498 renal. Further, the growth in the experiment on CCRF-CEM leukemia was 18.6%; in the experiment with MOLT-4 leukemia, 26.1%; in the experiment on SR leukemia it was 18.8%; in the experiment with RPMI-8226 leukemia, 38.1%; in the experiment on OVCAR-8 ovarian, 23%; in the experiment on OVCAR-5 ovarian it was 55.7%. Moreover, the growth with OVCAR-4 ovarian was 33.3%; in the experiment with SK-OV-3 ovarian it was 62.1%; with IGROV1 ovarian it was 33.9%; with OVCAR-3 ovarian, 27.6%; with HS 578T breast, 66.5%; in the experiment on NCI/ADR-RES ovarian, 19.3%. The growth in the experiment on T-47D breast was 48.1%.
As for `N#Cc1nc(-c2ccccc2)oc1S(=O)(=O)N1CCCCC1`, the growth is 76.1% with EKVX NSCLC; 62.5% with SN12C renal; -82.2% (active) with UO-31 renal; -93.4% (active) with ACHN renal; 17.4% in the experiment on CAKI-1 renal; 89.9% in the experiment on A498 renal. Also, the growth is 4.27% (active) in the experiment with CCRF-CEM leukemia; 0.441% (active) with MOLT-4 leukemia; 64.6% in the experiment on RPMI-8226 leukemia; 89.9% in the experiment on OVCAR-8 ovarian; 102% in the experiment on OVCAR-5 ovarian; 101% in the experiment with OVCAR-4 ovarian. The growth in the experiment with SK-OV-3 ovarian is 132%; in the experiment with IGROV1 ovarian it was 19.9%; with OVCAR-3 ovarian, -54.2% (active); in the experiment on HS 578T breast it was 106%; in the experiment on NCI/ADR-RES ovarian, 99.3%; in the experiment with T-47D breast it was 49.9%.
In the case of `Cc1ccc2ccc3ccc(C)nc3c2n1.Cc1ccc2ccc3ccc(C)nc3c2n1.Oc1c(Cl)cc(Cl)c2ccc(CN3CCCCC3)nc12.[Ru]`, the growth was -64.9% (active) in the experiment on EKVX NSCLC; -64.9% (active) with SN12C renal; -89.8% (active) with UO-31 renal; -95.6% (active) in the experiment with ACHN renal; -77.7% (active) in the experiment on CAKI-1 renal; -88.7% (active) in the experiment with A498 renal. For the same compound, the growth is -47.9% (active) in the experiment with CCRF-CEM leukemia; -52.7% (active) in the experiment with MOLT-4 leukemia; -46% (active) with RPMI-8226 leukemia; -75.4% (active) in the experiment with OVCAR-8 ovarian; -72% (active) with OVCAR-5 ovarian; -72.6% (active) in the experiment with SK-OV-3 ovarian. Further, the growth in the experiment with IGROV1 ovarian is -58.4% (active); with OVCAR-3 ovarian, -95.3% (active); with NCI/ADR-RES ovarian, -24.4% (active); in the experiment with T-47D breast, -55.8% (active).
Turning to `O=C1Nc2cc(Cl)ccc2/C1=C\c1ccc(OCc2ccc(Br)cc2F)cc1`, the growth was -18.9% (active) in the experiment with EKVX NSCLC; -70.1% (active) in the experiment on SN12C renal; -68.7% (active) in the experiment on UO-31 renal; -83% (active) in the experiment on ACHN renal; -77.1% (active) in the experiment on CAKI-1 renal; -75.8% (active) in the experiment on A498 renal. In addition, the growth with CCRF-CEM leukemia is 12.9%; with MOLT-4 leukemia it was 22.7%; in the experiment on SR leukemia, 27.4%; in the experiment on RPMI-8226 leukemia it was -24.3% (active); in the experiment with OVCAR-8 ovarian, -36.7% (active); with OVCAR-5 ovarian, 6.67% (active). In addition, the growth with SK-OV-3 ovarian was -36.9% (active); in the experiment with IGROV1 ovarian, -88.8% (active); in the experiment with OVCAR-3 ovarian it was -64.7% (active); in the experiment on HS 578T breast, -26.1% (active); in the experiment with NCI/ADR-RES ovarian, -0.106% (active); in the experiment on T-47D breast, -23.9% (active).
Regarding `[Cl][Ru].c1ccc(-c2cc(-c3ccccn3)nc(-c3ccccn3)c2)cc1.c1ccc(-c2ccnc3c2ccc2c(-c4ccccc4)ccnc23)cc1`, the growth in the experiment with EKVX NSCLC is 25.9%; with SN12C renal, -22.5% (active); in the experiment on UO-31 renal, 63.9%; with ACHN renal, 6% (active); in the experiment on CAKI-1 renal, -6.38% (active); with A498 renal, -20.2% (active). Besides, the growth in the experiment on CCRF-CEM leukemia was 0.187% (active); with MOLT-4 leukemia it was -16.8% (active); with SR leukemia it was -40.3% (active); in the experiment with RPMI-8226 leukemia, -41.8% (active); in the experiment with OVCAR-8 ovarian, -65.5% (active); in the experiment on OVCAR-5 ovarian, 18.3%. The growth in the experiment with SK-OV-3 ovarian is -12.1% (active); with IGROV1 ovarian, -59.2% (active); with OVCAR-3 ovarian it was -64.2% (active); in the experiment on HS 578T breast, -15.1% (active); with NCI/ADR-RES ovarian, 93.7%; with T-47D breast, -11.4% (active).
For `COc1ccc(-c2cc(C(=O)N=Nc3c(O)[nH]c4ccccc34)c3ccccc3n2)cc1OC`, the growth was 91.9% with EKVX NSCLC; 94.6% with SN12C renal; 85.2% in the experiment on UO-31 renal; 102% with ACHN renal; 94.9% in the experiment with CAKI-1 renal; 82.1% in the experiment with A498 renal. The growth in the experiment on CCRF-CEM leukemia is 100%; in the experiment on MOLT-4 leukemia it was 102%; in the experiment with SR leukemia it was 102%; in the experiment with RPMI-8226 leukemia, 99.4%; in the experiment with OVCAR-8 ovarian, 98%; in the experiment on OVCAR-5 ovarian it was 91%. For the same compound, the growth in the experiment with OVCAR-4 ovarian is 99.3%; in the experiment on SK-OV-3 ovarian, 103%; in the experiment on IGROV1 ovarian, 90.2%; in the experiment with OVCAR-3 ovarian, 109%; in the experiment on NCI/ADR-RES ovarian, 92.1%; with T-47D breast, 87.3%.
`O=C1/C(=C/C2=Cc3ccccc3OC2)SC(=S)N1c1ccc(F)cc1`: the growth with EKVX NSCLC was 94.7%; in the experiment on SN12C renal it was 93%; in the experiment on UO-31 renal it was 86.3%; in the experiment with ACHN renal it was 76%; in the experiment with CAKI-1 renal it was 90.6%; in the experiment with A498 renal it was 71.6%. Moreover, the growth was 109% with CCRF-CEM leukemia; 97.2% in the experiment on SR leukemia; 104% with RPMI-8226 leukemia; 105% in the experiment with OVCAR-8 ovarian; 100% in the experiment on OVCAR-5 ovarian; 96.1% in the experiment with OVCAR-4 ovarian. The growth in the experiment on SK-OV-3 ovarian is 108%; with IGROV1 ovarian, 95.9%; in the experiment with OVCAR-3 ovarian, 109%; with HS 578T breast, 99.2%; in the experiment with NCI/ADR-RES ovarian it was 108%; with T-47D breast, 87.7%.

Source of the values: PubChem BioAssay (NCI).
